From PubChem BioAssay
KB-V1 cytotox: qHTS assay for MDR1-selective chemotherapeutics: Primary screen using the drug-selected MDR subline cells KB-V1; hit rate 3.4% among 400,000; Potency, µM (top dose mostly 46.1 µM), actives largely listed as cytotoxic; KB-V1 MDR cells viability, CellTiter-Glo, 72 h; also: nearly all actives have a fitted effect of over 60% in size
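Cytotoxicity via CellTiter-Glo luminescence after 72 h compound exposure at 37 degrees C. Cells: drug-selected KB-V1 line, DMEM phenol-red free plus 10% FBS. Compounds tested at multiple concentrations; normalized data fitted to concentration-effect curves.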
DT40 TDP1 CPT: qHTS for Inhibitors of human tyrosyl-DNA phosphodiesterase 1 (TDP1): qHTS in cells in presence of CPT; chicken DT40 Tdp1-/-;hTDP1 cells + 20 nM CPT, ATP luminescence, 48 h; Potency, µM (series often up to 46.2 µM), most hits filed as inhibitors; hit rate 12% among 420,000; also: nearly all actives have a fitted effect of over 55% in size
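Cell growth measured by CellTiter-Glo luminescence after a minimum 48 h, 37 C compound exposure with 20 nM CPT in Tdp1-knockout DT40 cells stably expressing hTDP1, seeded 400/well; qHTS titration format.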
KB-3-1 cytotox: qHTS assay for MDR1-selective chemotherapeutics: Primary screen using the parental adenocarcinoma cell KB-3-1 | KB-3-1 viability, CellTiter-Glo ATP luminescence, 72 h | Potency, µM (series often up to 46.1 µM), most hits filed as cytotoxic | hit rate 1.4% among 400,000; also: nearly all actives have a fitted effect of over 60% in size
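KB-3-1 parental drug-naive adenocarcinoma cells in DMEM/10% FBS, incubated 72 h at 37 C with pin-transferred compounds across a concentration series. Viability by CellTiter-Glo luminescence; concentration-response curves fitted after normalization.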
DT40 TDP1 no CPT: qHTS for Inhibitors of human tyrosyl-DNA phosphodiesterase 1 (TDP1): qHTS in cells in absence of CPT. DT40 Tdp1-/- hTDP1 cells, no CPT, ATP luminescence, 48 h. Potency, µM (doses to about 46.2 µM), actives largely listed as inhibitors. hit rate 15% among 420,000. AID 686978, 2013; also: nearly all actives have a fitted effect of over 55% in size
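Growth kinetics read by CellTiter-Glo luminescence after ≥48 hr at 37 °C. Cells: DT40 Tdp1-/- stably carrying human TDP1, 400 per well, compound exposure in the absence of CPT (DMSO vehicle).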
HT1080NT lethal: qHTS for induction of synthetic lethality in tumor cells producing 2HG: qHTS for the HT-1080-NT fibrosarcoma cell line. hit rate 1.6% among 360,000. Potency, µM (doses to about 46.1 µM), most hits filed as cytotoxic. HT-1080-NT fibrosarcoma viability, CellTiter-Glo ATP luminescence, 48 h;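 also: NT is the 2HG producing partner of a matched IDH1 knockdown line; nearly all actives have a fitted effect of over 55% in size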
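Compounds were tested in concentration-response format on HT-1080-NT cells for 48 hours at 37 degrees C. Cell viability came from CellTiter-Glo luminescence; curves were classified by r2, response magnitude and activity.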
HT1080 IDH1KD tx: qHTS for induction of synthetic lethality in tumor cells producing 2HG: qHTS for the HT-1080-IDH1KD cell line. HT-1080 IDH1 knockdown viability, ATP luminescence, 48 h. Potency, µM (titrated, usually from 46.1 µM), hits mostly cytotoxic. hit rate 2% among 360,000
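In this qHTS, HT-1080 cells depleted of IDH1 are exposed for 48 h at 37 °C to compound titrations. Toxicity is scored from CellTiter-Glo luminescence, with DMSO as full viability and medium alone as none.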
Hits are given with their value; . = inactive; ? = inconclusive; / = no result given. Sampled rows, rich in hits. Any-hit rate of the full collection: about 19%. Calls follow the shape of the dose curve; as a rule, active = well fitted curve in the direction sought with a large enough effect; inconclusive = small, poorly fitted or top-dose-only effect, or another doubt; inactive = no such curve, though single readings can be large; an effect the other way counts as inactive or inconclusive.

SMILES	KB-V1 cytotox	DT40 TDP1 CPT	KB-3-1 cytotox	DT40 TDP1 no CPT	HT1080NT lethal	HT1080 IDH1KD tx
N=c1ccn2c(n1)O[C@H]1[C@@H](CO)[C@H](O)O[C@H]12	?	0.0366µM	.	0.0058µM	?	.
O=C(CN1C(=O)/C(=C/c2cccc(Cl)c2)SC1=S)NC1C=CS(=O)(=O)C1 (configuration not stated)	.	?	.	16.4µM	.	.
COc1ccc(-c2cc(NC(C)=O)c3ncc(-c4cccc(C(F)(F)F)c4)n3c2)c(OC)c1	.	?	.	?	.	?
CCCCN(C(=O)CC1CCCC1)c1c(N)n(CCCC)c(=O)[nH]c1=O	.	.	.	.	.	.
COc1ccc(NC(=O)C2(S(=O)(=O)c3ccc(C)cc3)CC2)c(OC)c1	.	.	.	.	/	/
Cc1c(NC(=O)c2cc(-c3ccccc3)nc3ccccc23)c(=O)n(-c2ccccc2)n1C	/	?	/	?	.	.
CN(C)C(=O)c1ccc(NC(=O)COC(=O)Cn2cc(C(F)(F)F)ccc2=O)cc1	.	.	.	.	.	.
COC(=O)c1cccc(Cn2c(Cl)c(/C=N/NC(=O)c3ccccc3Cl)sc2=O)c1	?	?	.	?	.	.
O=C(COC(=O)/C=C/c1cccs1)Nc1nc(-c2ccccc2)cs1	.	16µM	.	13µM	.	.
Cn1c(=O)c2c(-c3ccc(Cl)cc3)n(CCc3ccccc3)cc2n(C)c1=O	.	?	.	23µM	/	/
Cn1c(=O)c2c(nc(CN3CCc4ccccc4C3)n2Cc2ccccc2F)n(C)c1=O	?	8.2µM	?	6.51µM	.	.
CCCCOC(=O)c1ccc(NS(=O)(=O)c2c(C)nc3scc(C)n3c2=O)cc1	8.2µM	13µM	.	23µM	/	/
COc1ccc(OC(C)C(=O)N(C)Cc2nc(-c3ccc(OC)cc3)no2)cc1 (configuration not stated)	18.4µM	?	?	?	?	.
CC(=O)Nc1cc(-c2ccc(C(=O)N3CCOCC3)cc2)cn2c(-c3ccccc3)cnc12	.	?	.	?	.	.
Cn1nc(C(C)(C)C)cc1C(=O)N1CCCCC1c1cc(C(=O)NCc2ccccc2)no1 (configuration not stated)	9.2µM	10µM	?	10µM	.	?
COc1ccc2c(c1)C(=O)N(c1ccc(C)cc1C)C(=O)C2	.	13µM	.	21µM	.	.
CC1=NN(/C(=N\c2nnc(C)s2)Nc2ccc(C(C)(C)C)cc2)[C@H](c2ccc(C)cc2)S1	.	18.4µM	?	?	.	.
O=C(NC1CC(=O)N(c2ccc(F)cc2)C1)c1ccc(S(=O)(=O)N2CCOCC2)cc1 (configuration not stated)	/	.	/	.	/	/
O=C(NCCCN1CCOCC1)c1ccc2nc(Cc3cccc(Cl)c3)oc2c1	?	.	?	.	.	.
CC(C)(C)NCC(O)COc1ccccc1C(=O)CCc1ccccc1 (configuration not stated)	.	16.4µM	.	14.6µM	15.8µM	?
O=C(c1cnn2c(C(F)(F)F)cc(-c3cccs3)nc12)N1CCN(C(c2ccccc2)c2ccccc2)CC1	?	9.2µM	.	13µM	.	.
Cc1cn([C@H]2C[C@H](N=[N+]=[N-])[C@@H](CO)O2)c(=O)[nH]c1=O	.	21µM	.	7.5µM	.	.
C=CCc1c(C)nc(SC)nc1Nc1ccccc1	?	.	.	.	.	.
COCCn1c(=NC(=O)CSCC(=O)N2CCOCC2)sc2ccccc21	?	.	.	.	.	.
Nc1c(C(=O)NCCc2ccccc2)nnn1CC(=O)Nc1ccc(Cl)cc1	/	.	/	.	/	/
SMILES	KB-V1 cytotox	DT40 TDP1 CPT	KB-3-1 cytotox	DT40 TDP1 no CPT	HT1080NT lethal	HT1080 IDH1KD tx
C[C@H](CO)N1C[C@H](C)[C@@H](CN(C)C(=O)Nc2ccc(C(F)(F)F)cc2)Oc2ccc(NC(=O)CCC(F)(F)F)cc2C1=O	?	.	.	.	.	.
COc1cc(/C=C2\SC(=S)N(NC(=O)c3ccccc3O)C2=O)ccc1O	.	?	.	26µM	?	.
CC(=O)N1CCC(N(Cc2ccc(C)o2)C(=O)Nc2ccccc2F)CC1	?	.	.	.	/	/
COc1cc(NC(=O)CN2CCN(c3ccccn3)CC2)cc(OC)c1OC	.	.	.	.	.	.
Cc1cc(Cl)ccc1OCC(=O)N(Cc1ccco1)Cc1ccco1	/	?	/	23µM	/	/
O=C(Nc1cccc(-c2cccc(Cl)c2)c1)C1CCN(Cc2ccccn2)CC1	.	?	?	26µM	?	?
CN1/C(=C\C(=O)COC(=O)c2ccc(O)cc2)C(C)(C)c2ccccc21	?	15µM	?	16µM	.	.
O=C1NC[C@H](Cc2ccccc2)N(C[C@@H]2CCCN2C[C@H](Cc2ccc(O)cc2)N2C[C@H](Cc3ccccc3)N(CCc3ccccc3)C(=O)C2=O)C1=O	.	?	?	.	?	?
COC1=CC(C)C2CC3OC(=O)CC4C(C)=C(OC)C(=O)C([C@]2(C)C1=O)[C@]34C (some centres not stated)	/	.	/	.	/	/
O=C(CCN1CCOCC1)c1ccccc1	.	2.6µM	.	3.5µM	?	?
O=C(CSc1nc2[nH]c(=O)cc(O)c2s1)Nc1ccc(Cl)c(C(F)(F)F)c1	?	.	.	.	.	.
Cc1c(NC(=O)c2ccc(NS(=O)(=O)c3ccccc3)cc2)c(=O)n(-c2ccccc2)n1C	.	.	.	.	.	.
CCOC(=O)C1CCCC12Nc1cccc3cccc(c13)N2 (configuration not stated)	.	18µM	.	15µM	.	.
CCOc1ccc(NC2c3ccccc3C(=O)N2Cc2ccc3c(c2)OCO3)cc1 (configuration not stated)	.	?	?	16.4µM	.	.
CCC1CCCCN1Cc1nc2c(c(=O)n(C)c(=O)n2C)n1CCC(C)C (configuration not stated)	.	16µM	?	15µM	.	.
CC(C)CNC(=O)COC(=O)c1n[nH]c2ccccc12	.	.	.	.	.	.
CS(=O)(=O)Nc1cccc(C2=NN(C(=O)c3ccccc3)C(c3cccs3)C2)c1 (configuration not stated)	.	21µM	.	?	.	.
CC1(C)C2CCC1(C)C(NC(=O)/C=C/c1ccccc1)C2 (configuration not stated)	.	?	.	18µM	.	.
Cc1c(NS(=O)(=O)c2ccc(C(=O)NCc3ccccc3)cc2)c(=O)n(-c2ccccc2)n1C	.	.	.	?	.	.
Cc1ccsc1CNC(=O)c1c(-c2ccccc2)noc1C	.	.	.	.	.	.
Cc1nc(C)c(C(=O)N/N=C/c2cc(Br)ccc2O)s1	.	4.6µM	.	3.7µM	?	2.1µM
CCOC(=O)[C@]12CCC=C1N(Cc1ccc3c(c1)OCO3)C(=O)[C@H](CC(=O)NCC1CCCCC1)C2	?	?	.	?	.	.
COCc1nnc(NC(=O)c2cc(OC)c(OC)c(OC)c2)s1	.	.	.	.	/	/
